Screening results from PubChem BioAssay.
EBV LMP1 NFkB: inhibitors of Epstein-Barr LMP1-induced NF-kappaB reporter | LMP1-induced NF-kappaB luciferase reporter cells, luminescence | inhibition, % at 12.5 µM | 350,000 tested, 0.69% active | AID 504558; in the data active = inhibition above about 41%; inconclusive = no clear call, values can overlap the other calls;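 note: 0% = neutral control wells and 100% = reference inhibitor control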
Shn3 inh set2: reduces Shn3 3'UTR luciferase signal in osteoblasts. AID 588674. 360,000 tested, 0.52% active. inhibition, % at 12.5 µM. Clone20 osteoblast Shn3 3'UTR firefly luciferase, 24 h;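 active = mean inhibition of at least 75% with every replicate also reaching 75%; inconclusive = mean inhibition at least 75% but some replicate below; inactive = mean inhibition below 75%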;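 note: 0% = median of neutral control wells and 100% = pilot-screen positive control compound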
TWEAK Fn14 block: TWEAK-Fn14 signaling inhibition; TWEAK-stimulated Fn14 reporter cells, luciferase luminescence, 8 h; inhibition, % at 10 µM; 360,000 tested, 2% active; in the data active = inhibition above about 50%
MITF TRPM1 inh: MITF TRPM1 promoter inhibition in SK-MEL-5 cells; SK-MEL-5 TRPM1 promoter luciferase, 24 h; inhibition, % at 12.5 µM; 330,000 tested, 0.83% active;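 active = mean inhibition across replicates of 60% or more, whatever share of single replicates reaches that level; inconclusive = some that reach 60%, reason not given; inactive = mean inhibition across replicates below 60%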
Peg3 promoter: inhibitors of Peg3 promoter. HeLa PEG-Prom luciferase reporter, luminescence, overnight. inhibition, % at 20 µM. 360,000 tested, 1.7% active;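 active = inhibition of at least 50% at 20 µM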
TROY NFkB inh: TROY signaling inhibition | Q293 LMP1-TROYcd NF-kB luciferase reporter, 4 h | inhibition, % at 10 µM | 360,000 tested, 0.98% active;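 active = compounds whose plate-normalised and pattern-corrected inhibition of the luciferase reporter signal at the single screening dose is 50% or more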
* = called active by the depositor; ? = inconclusive; . = not tested or not shown; ! = not confirmed by another sample. This is a sample that favours compounds with a hit; in the whole collection about 4.1% have one here.

SMILES	EBV LMP1 NFkB	Shn3 inh set2	TWEAK Fn14 block	MITF TRPM1 inh	Peg3 promoter	TROY NFkB inh
Cn1c2ccccc2c(=O)c2ccc(C#Cc3ccc(N)cc3)cc21	2	28	16	-21	-82	50*
CN(C)c1ccc(-c2ccnc3c2CC(C)(C(=O)Nc2cccc(Oc4ccccc4)c2)O3)cc1 (stereo not drawn)	.	0	-4	.	14	-4
C=CC[C@@H](CC(=O)N(CCO)Cc1ccccc1)C(=O)N[C@@H](COC(=O)[C@@H](CC=C)Cc1ccc(F)cc1)Cc1ccccc1	0	22	58*	2	33	42
Cc1ccc(C(=O)N/C(=C\c2ccc(-c3ccccc3[N+](=O)[O-])o2)C(=O)NCCN(C)C)cc1	-2	-17	16	77*	-40	3
COCCNC(=O)C1CCCN(C(=O)c2cc(-c3cccs3)oc2C)CC1 (stereo not drawn)	.	5	-5	.	-9	2
COc1ccc(N(CC(=O)Nc2cc(Cl)ccc2C)S(=O)(=O)c2c(C)n[nH]c2C)cc1	-12	-7	8	4	21	-4
O=C1c2[nH]nc(-c3ccccc3O)c2C(c2cccc(Cl)c2)N1Cc1ccco1 (stereo not drawn)	1	-5	29	8	60*	24
COc1ccc(S(=O)(=O)N2CCC(C(=O)NCCC(=O)NC3CC3)CC2)cc1	-10	-5	-2	0	-3	-9
CC(NC(=O)CNC(=O)C1O[C@@H]2OC(C)(C)O[C@@H]2[C@H]2OC(C)(C)O[C@@H]12)C(=O)O (stereo partly drawn)	12	-16	0	-2	-3	16
CCn1c(=O)c([N+](=O)[O-])c(Cl)c2ccccc21	-4	96*	21	94*	108*	14
CN([C@@H](C(=O)OC(C)(C)C)c1ccccc1)S(=O)(=O)c1cccc(S(=O)(=O)N(C)[C@@H](C(=O)OC(C)(C)C)c2ccccc2)c1	-5	47	1	8	15	0
CCc1ccc(-c2cc(C(F)(F)F)n3nc(C(=O)Nc4cnn(Cc5ccc(C)cc5)c4)cc3n2)s1	-15	91*	-59	54	43	18
O=C(NC(=S)Nc1nc2c(s1)CCCC2)c1ccc(C(=O)c2ccccc2)cc1	2	-14	25	2	-38	-31
CCCNC(=O)c1ccc(-c2nc3ccccc3s2)s1	-18	27	52*	9	-81	.
O=C(CCC(=O)N1CCN(S(=O)(=O)c2ccccc2Cl)CC1)c1ccccc1	3	4	0	-5	0	-1
CCOc1ccc2c(C)c(Cl)c(=O)oc2c1	64*	-5	-12	2	-36	-18
CC(C)=CCc1cc([C@@H]2CC(=O)c3ccc(O)c(CC=C(C)C)c3O2)ccc1O	-1	31	58*	7	17	43
Cn1cnc2nc(Cl)nc(Cl)c21	17	20	54*	18	6	18
CN1CCN(CCCNC(=O)c2ccc(/C=C3\Sc4ccccc4N(Cc4ccc(F)cc4)C3=O)cc2)CC1	8	11	-53	22	104*	-11
O=C(NC(=S)Nc1ccc(N2CCOCC2)cc1)c1ccc2c(c1)OCCO2	2	-32	51*	4	-90	60*
CCOc1ccc(NC(=O)CN(C)C(=O)CN2C(=O)c3ccc([N+](=O)[O-])cc3C2=O)cc1OCC	0	-14	-1	10	-3	8
Cc1ccc(S(=O)(=O)N2c3ccccc3-c3c(ssc3=S)C2(C)C)cc1	58*	13	37	9	41	12
C=CCOc1ccc(CN(C)CC(O)COc2ccc(CCC(C)=O)cc2)cc1 (stereo not drawn)	3	4	55*	5	23	6
COc1ccc(CCC(=O)Nc2nc3ccccc3[nH]2)cc1OC	-5	-19	-1	-1	-38	10
CCOc1cccc(NC(=O)Cc2cccs2)c1	1	-4	110*	-6	-35	.
SMILES	EBV LMP1 NFkB	Shn3 inh set2	TWEAK Fn14 block	MITF TRPM1 inh	Peg3 promoter	TROY NFkB inh
N#CCC(=O)N/N=C/c1ccc(N2N=C(c3ccccc3)CC2c2ccccc2)cc1 (stereo not drawn)	-6	7	10	22	12	-1
Cc1ccc(OCc2nnc(NC(=O)c3cccnc3)s2)cc1	0	-21	11	0	-53	-11
CC1CCN(CC(=O)N(C)c2c(N)n(Cc3ccccc3)c(=O)[nH]c2=O)CC1	-2	-9	3	-1	-6	-27
CC(=O)NC(Cc1ccccc1F)C(=O)NC1CCN(C(=O)NCc2ccccc2)CC1 (stereo not drawn)	-1	3	21	-4	-7	12
COc1cccc(NC(=O)Nc2nc(-c3ccc(OC)c(OC)c3)cs2)c1	52*	75	105*	80*	105*	70*
CCCCN(C(=O)c1cc(CN2C(=O)c3ccccc3C2=O)ccc1OC)c1c(N)n(CC(C)C)c(=O)[nH]c1=O	3	-21	3	.	-4	-7
CNc1ccc(-c2cccc(CO)c2)cn1	.	-29	-14	.	-128	-43
Cn1cnc([N+](=O)[O-])c1S(=O)(=O)Oc1ccc(Cl)cc1	-17	93*	15	68*	103*	47
Cc1ccc(S(=O)(=O)NC(=O)COc2ccc(Cl)cc2Cl)cc1	3	-13	-23	-2	-4	-30
CCN(CC(=O)Nc1ccc(OC)cc1)C(=O)CSCc1c(C)noc1C	-4	-11	2	-2	-2	-9
COc1ccc(OC)c(NC(=O)c2sc3ncnc(N4CCN(c5ccccn5)CC4)c3c2C)c1	27	35	2	7	18	9
COc1ccc(C(=O)Nc2ccc(N3CCN(C)CC3)cc2)cc1	-24	-72	14	-34	-222	-42
O=C(On1c(-c2ccccc2)nc2ccccc2c1=O)c1ccco1	19	-2	20	16	27	-17
N#Cc1ccccc1OCC(=O)NCC(c1ccc(F)cc1)N1CCOCC1 (stereo not drawn)	0	17	1	.	4	11
O=C(NNc1nc2ccccc2s1)c1ccc(F)cc1	2	-58	19	-9	-35	76*
COC(=O)c1ccc(NCc2c(O)ccc(O)c2Br)cc1Cl	-48	81	80*	6	19	23
CC(=O)c1c(O)cc2c3c1OC(C)(C)C1CCC(C)(CC31)O2 (stereo not drawn)	10	36	79*	.	44	34
COc1cc2c(cc1OC)C(COc1ccc([N+](=O)[O-])cc1)N(C(C)=O)CC2 (stereo not drawn)	12	51	8	1	21	21
O=C(/C=C\c1ccccc1)NCC(=O)N/N=C/c1ccc(O)cc1O	-5	-11	-29	67*	7	-3
COc1ccc(C=C2OC(=O)C(C(C)=O)=C2O)cc1	51*	-54	13	.	-90	-20
Cc1cc(/C=C\c2ccc3cc(N(C)C)ccc3[n+]2C)c(C)n1-c1ccccc1	52*	95*	44	101*	64*	0
COc1ccc(OC)c(NC(=O)C2(C)CCN2Cc2ccccc2Cl)c1 (stereo not drawn)	.	10	-20	.	18	5
COCCCNC(=O)C1CCC(CNS(=O)(=O)c2ccc3c(c2)N(C(C)=O)CCO3)CC1 (stereo not drawn)	.	8	-8	1	5	-10
CCOC(=O)c1c(C)[nH]c(C(=O)NNC(=O)c2ccc(Br)cc2)c1C	-10	-30	56*	-12	-66	55*
CCOC(=O)N1CCN(C(=O)c2ccc3c(=O)n(Cc4ccc(Cl)cc4)c(=S)[nH]c3c2)CC1	4	-1	-2	-7	26	8
